HT1080NT lethal = kills 2HG-producing HT-1080-NT fibrosarcoma cells. HT-1080-NT fibrosarcoma viability, CellTiter-Glo ATP luminescence, 48 h. Potency, µM (top dose mostly 46.1 µM), actives largely listed as cytotoxic. actives 1.6% (n = 360,000). AID 686970;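 further: NT is the 2HG producing partner of a matched IDH1 knockdown line; nearly all actives have a fitted effect of over 55% in size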
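Viability of the 2HG-overproducing fibrosarcoma line after 48 hours of compound exposure at 37 degrees C was determined by luminescence with CellTiter-Glo, and concentration-effect curves were then fitted and categorized.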
TDP1 cell noCPT = qHTS for Inhibitors of human tyrosyl-DNA phosphodiesterase 1 (TDP1): qHTS in cells in absence of CPT; actives 15% (n = 420,000); Potency, µM (series often up to 46.2 µM), usual class: inhibitors; DT40 Tdp1-/- hTDP1 cells, no CPT, ATP luminescence, 48 h; AID 686978, 2013; further: nearly all actives have a fitted effect of over 55% in size
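Stably hTDP1-transfected Tdp1-null chicken DT40 cells were treated with library compounds minus camptothecin and grown for at least 48 hr at 37 °C, after which cellular ATP was quantified by luminescence.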
HT1080 IDH1KD tx = HT-1080 IDH1 knockdown cell toxicity (counter line); actives 2% (n = 360,000); AID 686971; Potency, µM (highest dose often 46.1 µM), actives largely listed as cytotoxic; HT-1080 IDH1 knockdown viability, ATP luminescence, 48 h
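Using the IDH1-knockdown HT-1080 line run in the same batch and compound series as the NT line, viability after 48 h at 37 °C was determined by CellTiter-Glo luminescence and expressed as % activity.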
TDP1 cell CPT = DT40-hTDP1 cell growth loss with CPT; chicken DT40 Tdp1-/-;hTDP1 cells + 20 nM CPT, ATP luminescence, 48 h; Potency, µM (top dose mostly 46.2 µM), hits mostly inhibitors; actives 12% (n = 420,000); AID 686979; further: nearly all actives have a fitted effect of over 55% in size
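Chicken DT40 Tdp1-/- cells complemented with human TDP1, 400 cells/well, exposed to compounds plus 20 nM camptothecin for at least 48 h at 37 C; viability read as ATP content by CellTiter-Glo luminescence.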
12-LOX inh = blocks human arachidonate 12S-lipoxygenase | P18054 | Potency, µM (series often up to 108 µM), actives largely listed as inhibitors | actives 1.1% (n = 580,000) | purified 12hLO, xylenol orange hydroperoxide absorbance
Target sequence (P18054 whole entry, looked up): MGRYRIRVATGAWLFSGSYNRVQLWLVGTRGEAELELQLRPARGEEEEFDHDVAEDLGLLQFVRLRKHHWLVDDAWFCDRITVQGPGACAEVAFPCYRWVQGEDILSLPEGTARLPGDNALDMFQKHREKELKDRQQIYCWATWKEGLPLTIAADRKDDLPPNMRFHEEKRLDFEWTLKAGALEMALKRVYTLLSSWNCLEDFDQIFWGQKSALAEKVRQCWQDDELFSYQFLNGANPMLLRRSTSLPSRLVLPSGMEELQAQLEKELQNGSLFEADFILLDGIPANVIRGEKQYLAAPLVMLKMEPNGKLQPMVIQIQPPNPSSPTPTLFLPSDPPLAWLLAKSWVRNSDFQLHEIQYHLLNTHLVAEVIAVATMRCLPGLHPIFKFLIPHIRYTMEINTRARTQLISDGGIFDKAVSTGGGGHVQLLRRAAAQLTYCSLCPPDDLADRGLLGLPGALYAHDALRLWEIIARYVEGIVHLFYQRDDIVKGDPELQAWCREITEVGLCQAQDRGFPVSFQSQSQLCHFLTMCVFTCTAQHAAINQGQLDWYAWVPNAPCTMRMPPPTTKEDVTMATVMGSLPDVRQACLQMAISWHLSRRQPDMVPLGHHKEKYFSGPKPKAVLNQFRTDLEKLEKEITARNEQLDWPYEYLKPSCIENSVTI
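Hydroperoxide product was detected by ferrous iron/xylenol orange as the 573 to 405 nm absorbance ratio. Arachidonic acid at 40 uM (final) was turned over for 30 min at room temperature by 150 nM human 12hLO, pH 7.0 Hepes buffer, after 15 min compound preincubation.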
IL1B secr inh = blocks inflammasome-driven IL-1 beta release; THP-1 LPS/ATP IL-1B secretion, AlphaLISA, 16 h; hits give low values; AID 743279; actives 4.7% (n = 360,000); activity change, % at 57.5 µM; in the data active means activity change below about -50%; inconclusive means mostly about -30% to -49%
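Secreted IL-1B measured by AlphaLISA bead assay after 16 h compound exposure of THP-1 cells; compounds (final up to 57.5 uM) added 1 h before LPS (250 ng/mL) and ATP (1.25 mM) stimulation; lower signal means less secretion.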
Hits are given with their value; - = inactive; ? = inconclusive; . = no result given. The full list was thinned out, with hits kept by preference. Unless noted, the call rests on the fitted dose curve; in most records, active means well fitted curve in the direction sought with a large enough effect; inconclusive means small, poorly fitted or top-dose-only effect, or another doubt; inactive means no such curve, though single readings can be large; an effect the other way counts as inactive or inconclusive.

SMILES | HT1080NT lethal | TDP1 cell noCPT | HT1080 IDH1KD tx | TDP1 cell CPT | 12-LOX inh | IL1B secr inh
CCOC(=O)N[C@H](C(=O)N1CCC[C@H]1C(=O)NC1CCCC1)c1ccccc1 | . | . | . | . | - | .
Fc1ccc(CSc2ccc3nnc(-c4cccnc4)n3n2)cc1 | - | 16µM | - | 16µM | - | ?
COC[C@H]1C[C@@H](NCc2ccc(F)cc2)[C@H](O)[C@@H]1O | . | . | . | . | - | .
CCC(=O)N1CCc2sc(C(=O)NC3CCN(Cc4ccccc4)CC3)cc2C1 | . | . | . | . | - | .
O=C(C[n+]1cc(-c2ccccc2)n2c1CCC2)Nc1nc(-c2ccc(F)cc2)cs1 | - | 16.4µM | - | ? | ? | -
CCN1C(=O)[C@H]2[C@@H](c3ccc(-c4ccc(C(C)=O)cc4)cc3)N[C@@](Cc3ccccc3)(C(=O)OC)[C@H]2C1=O | - | ? | - | 13µM | - | -
COc1ccc(-c2ccc(N3C(c4cc(OC)cc(OC)c4)=Cc4ccc(OC)cc4C3CC(C)=O)cc2)cc1 (stereo unspecified) | ? | 6.51µM | ? | 5.17µM | ? | -
O=C(Nc1cccc(-c2nnc(-c3ccco3)o2)c1)C(c1ccccc1)c1ccccc1 | - | 16.4µM | - | ? | - | -
O=C(Nc1nc2c(s1)CCCC2)c1ccc(Br)o1 | - | 14.6µM | - | ? | - | -
Cc1ccc(NC(C(=O)c2ccccc2)c2ccccc2)cc1 (stereo unspecified) | 23µM | 13µM | ? | ? | ? | -73
CCN1C(=O)C2CC3(CCN(C(=O)c4sc(C)nc4C)CC3)CN2C1=O (stereo unspecified) | . | . | . | . | - | .
O=C(O)[C@H]1CN[C@H](C(=O)O)C1 | . | - | . | - | - | .
CCOc1ccccc1NC(=S)NCc1ccccc1 | ? | ? | - | 10µM | - | -
CCCc1cc(NCc2cccnc2)n2nc(C)c(-c3ccccc3)c2n1 | . | . | . | . | - | .
COc1ccc(NC(=O)c2nc(S(=O)(=O)Cc3ccc(C)cc3)ncc2Cl)cc1 | . | 2.06µM | . | 16.4µM | - | .
O=c1[nH]ncc(N2CCN(C(c3ccccc3)c3ccccc3)CC2)c1Cl | - | 10.3µM | - | 20.6µM | - | -
Cc1nn(C)cc1C(C)NC(=O)c1cc(COc2cccc3cnccc23)on1 (stereo unspecified) | - | ? | ? | 10µM | - | -
Cc1ccc(CN2CCN(c3ncncn3)CC2=O)cc1 | . | . | . | . | - | .
COc1ccc(C2c3c(n(C)c4ccccc34)C(=O)N2CC(=O)Nc2ccccc2Cl)cc1 (stereo unspecified) | . | 26µM | . | ? | - | .
Cc1nc2ccc(NC(=O)c3nn(C(C)C)c(=O)c4ccccc34)cc2s1 | - | ? | - | ? | - | -
CNc1ncnc(Sc2nc(N)nc3nc[nH]c23)c1[N+](=O)[O-] | 2.9µM | 4.6µM | 1.3µM | 2.1µM | - | -59
COc1ccc(-c2cc(-c3c(O)c(OC)c4occc4c3OC)[nH]n2)cc1 | ? | 5.8µM | ? | 5.8µM | ? | ?
CC1CCc2sc(C(=O)NC3CCN(Cc4ccccc4)CC3)cc2C1 (stereo unspecified) | - | 13µM | ? | 21µM | - | -59
COc1ccc(C(=O)N2CCC3(CC2)Cc2ccccc2NC3=O)cc1 | . | . | . | . | - | .
CCOC(=O)N1CCN(C2=C(NS(=O)(=O)c3ccc(Br)cc3)C(=O)c3ccccc3C2=O)CC1 | - | 16µM | ? | 12µM | ? | -
Cc1noc([C@@H]2C[C@H](NC(=O)c3ccc(-c4ccccc4)cc3)CN2C)n1 | . | . | . | . | - | .
Cc1cc2c(nc1C)CCCN2Cc1ccccn1 | . | . | . | . | - | .
CCc1ccc(NC(=O)Cc2c(C)c3ccc(OC)c(OC)c3oc2=O)cc1 | . | . | . | . | - | .
Cc1ccc(C(=O)NCCc2ccc(S(=O)(=O)N3CCCC3)cc2)cc1 | - | - | - | - | - | -
COc1ccc(NS(=O)(=O)c2ccc(N3CCCC3)c(NC(=S)Nc3ccc(SC(F)F)cc3)c2)cc1 | - | 18.4µM | - | 18.4µM | 25.1µM | -
